In PubChem BioAssay AID686965 (The Scripps Research Institute Molecular Screening Center, 2013):
Calls of active or inactive are those of the source. No rule for the calls is given here.

assay: GFP fluorescence inhibitors and quenchers, late-stage follow-up, artefact control for Rin1-Abl interaction inhibitor project, biochemical, dose response, round 2 (AID 686965); details: GFP fluorescence quenching/inhibition counterscreen

Question: With `O=c1cc(OCc2ccc(F)cc2)cc[nH]1` as the compound, how does the IC50 read?
Answer: > 67.5 µM (inactive)

Question: With `Nc1cc(OCc2ccccc2)ccn1` as the compound, how does the IC50 read?
Answer: > 67.5 µM (inactive)

Question: For `COc1cc(OCc2ccccc2)ccn1`, which IC50 is on record?
Answer: > 67.5 µM (inactive)

Question: Which IC50 does the source give for `COc1ccc(COc2ccn(C)c(=O)c2)cc1` here?
Answer: > 67.5 µM (inactive)

Question: For `O=c1cc(OCc2ccccc2)cc[nH]1`, which IC50 is on record?
Answer: > 67.5 µM (inactive)

Question: Which IC50 does the source give for `Cn1ccc(OCc2ccc(F)cc2)cc1=O` here?
Answer: > 67.5 µM (inactive)

Question: With `COc1ccc(COc2cc[nH]c(=O)c2)cc1` as the compound, how does the IC50 read?
Answer: > 67.5 µM (inactive)

Question: Which IC50 does the source give for `Cn1ccc(OCc2ccccc2)cc1=O` here?
Answer: > 67.5 µM (inactive)

Question: With `COc1cc(OCc2ccc(F)cc2)ccn1` as the compound, how does the IC50 read?
Answer: > 67.5 µM (inactive)

Question: For `COc1ccc(COc2ccnc(OC)c2)cc1`, which IC50 is on record?
Answer: > 67.5 µM (inactive)
